Bioassay records from PubChem.
In the library only some 4.8% were active in any assay of this set; here they are far more common.
ATXN viability: reduces viability in counter-screen for ATXN expression inhibitors. S2 cells (HEK-293 line with an ATXN2-luciferase reporter) viability, CellTiter-Fluor protease fluorescence, 24 h. Potency, µM (titrated, usually from 56.7 µM), most hits filed as cytotoxic. hit rate 0.49% among 400,000. AID 651635; further: potency means the concentration at half of the fitted maximal effect; nearly all actives have a fitted effect of over 40% in size
DRD3 antagonist: D3 dopamine receptor (human) antagonism; P35462; D3R cells, DiscoveRx beta-arrestin luminescence, antagonist mode; stronger effect = lower value; max response, negative = inhibition, %; hit rate 2.5% among 360,000; in the data active means max response below about -50%; inconclusive means no clear call, values can overlap the other calls; further: on the % scale 0 is the no-effect control and ±100 the full control effect
Target sequence (P35462 whole entry, looked up): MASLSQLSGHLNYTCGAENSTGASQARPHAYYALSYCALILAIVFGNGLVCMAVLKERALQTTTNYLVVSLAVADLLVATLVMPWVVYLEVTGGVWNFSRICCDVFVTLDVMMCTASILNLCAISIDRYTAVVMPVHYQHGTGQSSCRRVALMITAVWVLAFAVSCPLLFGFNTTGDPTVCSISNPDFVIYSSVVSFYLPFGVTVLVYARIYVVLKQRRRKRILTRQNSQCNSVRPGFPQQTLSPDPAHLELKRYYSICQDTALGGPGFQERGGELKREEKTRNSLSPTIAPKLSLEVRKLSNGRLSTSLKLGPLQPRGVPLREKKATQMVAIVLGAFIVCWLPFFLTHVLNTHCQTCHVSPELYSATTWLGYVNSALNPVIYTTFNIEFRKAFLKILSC
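Cells expressing the human receptor were seeded at 1500 cells/well, incubated overnight at 37 degrees C in 5% CO2, then exposed to library compounds with dopamine controls for 90 minutes at 37 degrees C before luminescent detection.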
HepG2 tox: counter-screen for TGF-b inhibitors: cytotoxicity in HepG2 cells; HepG2 CAGA-GFP viability, ATP luminescence, 18 h; Potency, µM (highest dose often 46.1 µM), inactives show at the top dose activity change, negative = cytotoxicity, actives largely listed as cytotoxic; hit rate 0.76% among 410,000; further: potency means the concentration at half of the fitted maximal effect
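HepG2 CAGA-GFP cells (1000/well, DMEM with 1% FBS) received compound, then TGF-beta at 500 pg/mL final, and were incubated 18 hours at 37 degrees C. Viability was read by CellTiter-Glo luminescence. Media-only wells were set as complete cell-killing and DMSO as no toxicity.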
D3 ag: activates the human D3 dopamine receptor. D3R DiscoveRx beta-arrestin cells, luminescence, 90 min. max activation, %. hit rate 0.58% among 410,000; in the data active means max activation above about 30%; further: 0% is about no effect
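Cells at 1500/well, incubated overnight, then treated with pinned compounds (dopamine as control) for 90 min at 37 degrees C. DiscoveRx reagent added for 30 - 60 minutes at room temperature; luminescence read.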
TGFb inhibitor: inhibitors of TGF-b signaling; HepG2 CAGA-GFP TGF-b/SMAD3 reporter, GFP fluorescence, 18 h; TGF-beta stimulated, 500 pg/mL final; Potency, µM (top dose mostly 46.1 µM), for inactives: at the top dose activity, negative = inhibition, actives largely listed as inhibitors; hit rate 1.2% among 410,000; AID 588855; further: potency means the concentration at half of the fitted maximal effect; on the % scale 0 is the no-effect control and ±100 the full control effect; nearly all actives have a fitted effect of over 65% in size
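Smad-responsive CAGA-GFP expression was quantified in HEPG2 cells exposed to compounds and 500 pg/mL final TGF-beta for 18 h at 37 degrees C; unstimulated wells defined full inhibition.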
ATXN2 expr inh: inhibitors of ATXN2 expression | HEK-293 ATXN2-luciferase reporter, luminescence, 24 h | Potency, µM (doses to about 57 µM), inactives show top-dose activity change, negative = inhibition, actives largely listed as inhibitors | hit rate 0.72% among 360,000 | AID 1745845; further: potency means the concentration at half of the fitted maximal effect; on the % scale 0 is the no-effect control and ±100 the full control effect; nearly all actives have a fitted effect of over 55% in size
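ATXN2-luciferase reporter cells (luciferase flanked by upstream and downstream ATXN2 gene portions) were treated 24 h at 37 °C with compounds at up to 57 uM. SteadyGlo luminescence gave expression; GF-AFC fluorescence gave viability.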
* = called active by the depositor; i = inactive; u = inconclusive; x = not tested or not shown; [ ] = remark or other dose. Unless noted, the call rests on the fitted dose curve; in most records, active means well fitted curve in the direction sought with a large enough effect; inconclusive means small, poorly fitted or top-dose-only effect, or another doubt; inactive means no such curve, though single readings can be large; an effect the other way counts as inactive or inconclusive.

SMILES	ATXN viability	DRD3 antagonist	HepG2 tox	D3 ag	TGFb inhibitor	ATXN2 expr inh
COCCC1CCCCN1Cc1nc(N2CCCC2)c2cc(OC)c(OC)cc2n1 (stereo not given)	i	x	x	x	x	x
COc1ccc(C(=O)Nc2cc(C)on2)c(OC)c1	i	1	-36%	13	-19%	1%
Cc1cc(NC(=O)CCNS(=O)(=O)c2cc(Br)cnc2N)ccc1Br	i	-51*	-37%	-4	11µM*	-17%
Cc1nc(C)n(CC(=O)NCC2Cc3cc(-c4cccc(OC(F)(F)F)c4)ccc3O2)n1 (stereo not given)	i	x	x	x	x	x
CCCC(=O)Nc1nc2c(s1)CC(C(C)(C)C)CC2 (stereo not given)	i	x	-29%	7	18%	57%
CN(C)c1ccc(/C=C/c2ccnc3ccc(O)cc23)cc1	x	x	-36%	x	19%	x
CC(=NNc1nc2ccccc2s1)c1ncccn1	1.4µM*	-25	-36%	-7	0.79µM*	u
Cc1cc(F)ccc1S(=O)(=O)Nc1ccc2oc3c(c2c1)CC(C)CC3 (stereo not given)	32µM*	x	-98%	13	u	u
Cc1cccc(C2=NN(c3ccccc3)[C@H](CO)[C@H]2c2ccccc2)c1	x	14	-95%	42*	u	-3%
COc1cccc(Oc2ccc(C(F)(F)F)cc2NC(=O)CN2C(=O)NC3(CCCC3)C2=O)c1	u	-23	13µM*	7	18µM*	-36%
COc1ccccc1S(=O)(=O)Cc1ccc(C(=O)NCCCN2CCN(c3ccc(F)cc3)CC2)o1	i	-77*	-57%	-6	-1%	-25%
CC(C)(C#CCN1CCCC1)OCCC#N	i	-8	20%	-2	20%	7%
CNCCNC[C@H](Cc1cccc2ccccc12)NCCc1ccccc1	i	u	-28%	-62	2%	-22%
N#C/C(=C/C1=C(N2CCOCC2)C(=C/c2cccc([N+](=O)[O-])c2)/CC1)C(=O)Nc1ccccc1F	u	-17	2%	39*	-8%	-3%
CCN(c1ncnc2c1cnn2-c1cc(Cl)ccc1C)C1CCCCC1	i	x	-33%	-15	u	-9%
CCOC(=O)CSc1nnc2n(-c3ccccc3)c(=O)c3c4c(sc3n12)CC(C(C)(C)C)CC4 (stereo not given)	x	x	11µM*	1	u	u
CCNc1ccc(Br)cc(C(=O)/C=C/c2ccc3c(c2)OCO3)c1=O	i	-10	-8%	1	5%	-8%
COc1ccc2sc(-c3ccccc3OC)c(-c3ccc(SC)cc3)c2c1	i	3	x	1	x	16%
CC1(C)CC(=O)C(C=Nc2ccc(O)c(N=CC3=C(O)CC(C)(C)CC3=O)c2)=C(O)C1	i	4	0%	9	4%	0%
Cn1ccc2c(-c3ccc(F)cc3)cc3c(c21)C1CCC3C1 (stereo not given)	u	9	-28%	9	-18%	-9%
Cc1cnc(-n2ncc(C(=O)NCCc3ccccn3)c2C)nc1-c1ccc(F)cc1	i	x	x	x	x	x
Cc1c(C2(c3cc(C(C)C)c(O)c(Br)c3C)OS(=O)(=O)c3ccccc32)cc(C(C)C)c(O)c1Br	x	x	-8%	x	-26%	x
CN1CCN(CCCNC(=O)c2ccc3c(Cl)c4c(nc3c2)CCCC4)CC1	i	-16	-44%	-5	11µM*	x
Cc1cc(-c2nn(-c3ccccc3F)cc2CNCCc2cnccn2)c(C)s1	u	-28	-19%	-15	-14%	-4%
CCC1CN(C(=O)Nc2ccc(Br)cc2F)c2ccccc2S1 (stereo not given)	x	x	-6%	-14	0%	x
NC(=O)c1cccn1Cc1ccccc1Cl	i	-77*	2%	0	-3%	15%
CCn1c(C(=O)N2CCC(C(=O)NCCc3ccc(OC)cc3OC)CC2)cc2sccc21	x	x	-28%	5	u	x
CCOc1ccc(S(=O)(=O)NCC(c2ccc(N(C)C)cc2)N2CCCC2)cc1 (stereo not given)	x	x	-21%	-18	11%	x
